Reference: PubChem BioAssay (NCI)
Compounds without any hit were thinned out: in the full panel of roughly 83,000, 20% have a hit.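 For each line, cells grew in 96-well plates with the test compound present at a single concentration for 48 hours.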 Values without a mark were called inactive. The source made the active and inactive calls. Rule for the calls: active = growth percent below 10; inactive = the rest.

These compounds were tested on MDA-MB-468 breast (assay: NCI-60 one-dose screen, 48 h (100 = growth as untreated, 0 = no growth, -100 = all killed)). Conditions: 10 µM unless noted.

SMILES | growth
CCc1n(Cc2ccc3ccccc3c2)cc[n+]1Cc1ccc2ccccc2c1 | -22.9% (active)
COc1cccc(NC(=O)c2sc3nc4c(cc3c2N)CN(Cc2ccccc2)CC4)c1 | 64.4%
CN(C)c1ccc2cc(-c3ccc(Cl)c(Cl)c3)c(N)nc2c1 | 18.9%
O=C(CCl)NNc1nccc(Nc2ccc(S(=O)(=O)Nc3ccncc3)cc2)n1 | 31.5%
COc1ccc(/C=C2\SC(=O)N(Cc3cc(=O)oc4ccc(OC)cc34)C2=O)cc1 | 46.6%
COc1cc2nc(Cc3ccc(C)cc3)[nH]c(=O)c2cc1OC | 98.8%
CCc1ccc(CCC(=O)Nc2ncc(Cc3cc(Cl)ccc3Cl)s2)o1 | -23% (active)
O=C(/C=C/c1cc2ccccc2[nH]c1=O)c1ccc2c(c1)OCO2 | 114%
O=C(CSc1nc2sc3c(c2c(=O)n1-c1ccc(Cl)cc1)CCCC3)N/N=C/c1ccc(F)cc1 | 129%
Cc1cccc2c1O/C(=C\c1ccc([N+](=O)[O-])o1)C2=O | -58.1% (active)
COc1ccc(C(=O)C2C(c3ccc(OC)cc3)CN(C)C23C(=O)Nc2ccccc23)cc1 (stereo unspecified) | 95.4%
O=C1C(=O)c2ccc(Br)cc2-c2cc(Br)ccc21 | 0.713% (active)
Fc1ccc(C(c2ccc(F)cc2)C(Cl)Cl)cc1 | 104%
O=c1cc(-c2nccc3c2[nH]c2ccccc23)c2cc(Cl)ccc2o1 | 2.37% (active)
Cc1c(C(N)=O)sc2c1c(=O)n(Cc1ccccc1)c1nnc(S(C)(=O)=O)n21 | 57.1%
Cc1ccc(C(C(N)=O)C(C(N)=O)c2ccccc2)cc1 (stereo unspecified) | 105%
CC(=O)c1cccc(Nc2ncnc3ccc(NC(=O)c4ccco4)cc23)c1 | 60.2%
COc1ccc2sc3c(NCCCN)nc4ccccc4c3c(=O)c2c1 | 48.6%
Clc1cc(Cl)cc(-c2ccc(-c3ccc(/C=N/NC4=NCCN4)cc3)s2)c1 | -3.62% (active)
CCOC(=O)c1ccc2nc(-c3c(C)nn(-c4ccccc4)c3N3CCOCC3)[nH]c2c1 | 105%
COc1cc(/C(C#N)=C/c2nc3c(N4CCOCC4)nc(Cl)nc3n2C)cc(OC)c1OC | 15%
CC1C(C)N(C(=O)CCl)c2ccccc2N1C(=O)CCl (stereo unspecified) | -69% (active)
O=C(c1ccccc1)c1ccc(N2C(=O)C3C4c5ccccc5C(/C=C/C(=O)c5ccccn5)(c5ccccc54)C3C2=O)cc1 (stereo unspecified) | 21.9%
Clc1ccccc1[C@@H]1C[C@@H]2Cc3cc(Br)c4ccccc4c3N1O2 | 4.19% (active)
CCOC(=O)c1cc(C(=O)c2cc(OC)cc(OC)c2)n2ncccc12 | 26.3%
CCCNCCC(C)=O | 127%
